Reference: PubChem BioAssay (EPA / NIEHS)
Several values for one entry are separate records, joined by “and”; a condition that tells them apart may be missing. Identical values can stand only once. Activity calls are given as the source filed them. Rule for the calls: active = hit-call score of the fitted dose curve at least 0.9, where 1 is the maximum; inactive = score below 0.9.

Assay: ATG_TCF_b_cat_CIS: Attagene CIS-FACTORIAL HepG2 Assay for human T-Cell-Factor with beta-catenin (TCF/b-cat) (AID 2282965)
Conditions: HepG2 TCF/beta-catenin cis-reporter transcription, actives raise or lower the signal
Procedure: ATG_CIS is a cell-based, multiplexed-readout assay that uses HepG2, a human liver cell line, with measurements taken at 24 hours after chemical dosing in a 24-well plate.ATG_TCF_b_cat_CIS is one of 52 assay component(s) measured or calculated from the ATG_CIS assay. It is designed to make measurements of mRNA induction, a form of inducible reporter, as detected with fluorescence intensity signals by Reverse transcription polymerase chain reaction (RT-PCR) and Capillary electrophoresis technology.Data from the assay component ATG_TCF_b_cat_CIS was analyzed into 1 assay endpoint. This assay endpoint, ATG_TCF_b_cat_CIS, was analyzed with bidirectional fitting relative to DMSO as the negative control and baseline of activity. Using a type of inducible reporter, measures of mRNA for gain or loss-of-signal activity can be used to understand the reporter gene at the transcription factor-level as they relate to the gene TCF7 and TCF7L2 and LEF1 and TCF7L1. Furthermore, this assay endpoint can be referred to as a primary readout, because this assay has produced multiple assay endpoints where this one serves a reporter gene function. To generalize the intended target to other relatable targets, this assay endpoint is annotated to the dna binding intended target family, where the subfamily is HMG box protein.
Human liver HepG2 cells are transiently transfected with multiple reporter transcription units (MRTUs) in 6-well plates using FuGene 6 reagent (Roche; 3 ml FuGene/1 mg DNA). The MRTU constructs are regulated by a cis-regulating element (promoter). […] A major difference between the CIS and TRANS system is that in CIS activities of endogenous TFs are measured, whereas the TRANS assay evaluates changes in activities of exogenous, chimeric NR-Gal4 proteins. […] At the end of 24 hour incubation, total RNA was isolated using TriZol reagent (Invitrogen). The isolated RNA is then reverse-transcribed using oligo(dT) primer and Mo-MLV reverse transcriptase (Invitrogen) with DNAse I (Ambion) treatment for 30 min. The one-tenth of the produced cDNA was amplified by PCR using Taq DNA polymerase (Invitrogen) and two reporter sequence-specific primers. The PCR products were fluorescently labeled by primer extension with 6-arboxyfluorescein (6-FAM) 5'-labeled reporter sequence-specific primer (2 min at 95 C, 20 s at 68 C and 10 min at 72 C) and these products were digested with 5U of HpaI (New England Biolabs) for 2h at 37 C. The fragments were purified using Qiaquick PCR columns (Qiagen), analyzed on an ABI 3130xL genetic analyzer (Applied Biosystems) with peak positions identified by using a set of X-rhodamine (ROX)-labeled MapMarker1000 molecular weight standards (BioVentures). The raw capillary electrophoresis data was processed using Attagraph software (Attagene).

**Q.** For `CC(=O)c1cc(C(C)(C)C)cc2c1CCC2(C)C`, which outcome is on record?
**A.** The outcome was “inactive”.

**Q.** For `ClCc1ccccn1`, which outcome is on record?
**A.** The outcome was “inactive”.

**Q.** Which outcome does the source give for `O=C(Cl)c1ccc(Cl)cc1` here?
**A.** Its outcome is “inactive”.

**Q.** For `CCCCOCCOC(C)=O`, which outcome is on record?
**A.** The outcome was “inactive”.

**Q.** Which outcome does the source give for `NC(=O)O` here?
**A.** Its outcome is “inactive”.

**Q.** With `CCC(=O)C(CC(C)N(C)C)(c1ccccc1)c1ccccc1` (stereo not given) as the compound, how does the outcome read?
**A.** The outcome was “inactive”.

**Q.** Which AC50 does the source give for `Nc1ccc(-c2ccc(N)c(Cl)c2)cc1Cl` here?
**A.** Its AC50 is 4.63 µM (active).

**Q.** For `CC(C)CCCCCCOC(=O)c1ccccc1C(=O)OCCCCCCC(C)C`, which outcome is on record?
**A.** The outcome was “inactive”.

**Q.** For `CC(=O)C=C(C)C`, which outcome is on record?
**A.** Its outcome is “inactive”.

**Q.** For `ClC(Cl)=C(Cl)C(Cl)=C(Cl)Cl`, which AC50 is on record?
**A.** The AC50 was 40.4 µM (active).

**Q.** Which outcome does the source give for `c1cc[c]([Hg][c]2ccccc2)cc1` here?
**A.** The outcome was “inactive”.

**Q.** Which AC50 does the source give for `CCN1CCC2(CC1)COc1cc3c(cc12)N(C(=O)c1ccc(-c2ccc(-c4nnc(C)o4)cc2C)cc1)CC3` here?
**A.** Its AC50 is 6.25 µM (active).

**Q.** With `CC(C)c1cccc(C(C)C)c1O` as the compound, how does the outcome read?
**A.** The outcome was “inactive”.

**Q.** With `CC(=O)OC(c1ccccc1)C(Cl)(Cl)Cl` (stereo not given) as the compound, how does the outcome read?
**A.** Its outcome is “inactive”.

**Q.** With `c1ccc(N=NNc2ccccc2)cc1` as the compound, how does the outcome read?
**A.** Its outcome is “inactive”.

**Q.** For `CC(C)(c1ccccc1)c1ccc(O)c(C(C)(C)c2ccccc2)c1`, which outcome is on record?
**A.** The outcome was “inactive”.

**Q.** With `CC(=O)[O][Hg][c]1ccccc1` as the compound, how does the outcome read?
**A.** The outcome was “inactive”.

**Q.** For `COc1cc(-c2ccc(N)c(OC)c2)ccc1N`, which outcome is on record?
**A.** The outcome was “inactive”.

**Q.** With `NC(=S)Nc1ccccc1` as the compound, how does the outcome read?
**A.** Its outcome is “inactive”.

**Q.** With `Cc1ccc2ccccc2c1C` as the compound, how does the outcome read?
**A.** The outcome was “inactive”.

**Q.** With `CC1(C)Cc2cccc(O)c2O1` as the compound, how does the outcome read?
**A.** The outcome was “inactive”.

**Q.** For `OCc1ccco1`, which outcome is on record?
**A.** The outcome was “inactive”.

**Q.** With `CCc1ccccc1N` as the compound, how does the outcome read?
**A.** Its outcome is “inactive”.

**Q.** Which outcome does the source give for `O=C1C(Cl)=C(Cl)C(=O)c2ccccc21` here?
**A.** The outcome was “inactive”.

**Q.** Which AC50 does the source give for `O=C(O)C(F)(F)C(F)(F)C(F)(F)C(F)(F)C(F)(F)C(F)(F)C(F)(F)C(F)(F)C(F)(F)C(F)(F)F` here?
**A.** The AC50 was 31.9 µM (active) and 13.1 µM (active).

**Q.** For `Cc1ccccc1C(=O)Nc1cccc(OC(C)C)c1`, which outcome is on record?
**A.** The outcome was “inactive”.

**Q.** Which AC50 does the source give for `O=C(CCl)CCl` here?
**A.** Its AC50 is 23.4 µM (active).

**Q.** For `O=C(Cc1ccccc1)c1ccccc1`, which outcome is on record?
**A.** Its outcome is “inactive”.

**Q.** For `Cc1cc(=O)[nH]o1`, which outcome is on record?
**A.** The outcome was “inactive”.

**Q.** For `Nc1ncc([N+](=O)[O-])s1`, which outcome is on record?
**A.** Its outcome is “inactive”.

**Q.** For `C[C@@H](Oc1ccc(Cl)cc1Cl)C(=O)O`, which outcome is on record?
**A.** Its outcome is “inactive”.

**Q.** For `C=CCc1ccc(OC)cc1`, which outcome is on record?
**A.** Its outcome is “inactive”.

**Q.** With `CC12CC1(C)C(=O)N(c1cc(Cl)cc(Cl)c1)C2=O` (stereo not given) as the compound, how does the outcome read?
**A.** Its outcome is “inactive”.

**Q.** Which outcome does the source give for `CNC(=O)O/N=C/C(C)(C)S(C)=O` (stereo not given) here?
**A.** Its outcome is “inactive”.

**Q.** With `CCc1ccccc1C` as the compound, how does the outcome read?
**A.** Its outcome is “inactive”.

**Q.** With `C[C@H]1O[C@@H](O[C@H]2[C@@H](O)C[C@H](O[C@H]3[C@@H](O)C[C@H](O[C@H]4CC[C@@]5(C)[C@H](CC[C@@H]6[C@@H]5CC[C@]5(C)[C@@H](C7=CC(=O)OC7)CC[C@]65O)C4)O[C@@H]3C)O[C@@H]2C)C[C@H](O)[C@@H]1O` as the compound, how does the outcome read?
**A.** Its outcome is “inactive”.

**Q.** Which AC50 does the source give for `C[C@@H]1C[C@@H]([C@H](O)CC2CC(=O)NC(=O)C2)C(=O)[C@@H](C)C1` here?
**A.** The AC50 was 8.48 µM (active) [middle of 4 runs].

**Q.** For `BrCCBr`, which outcome is on record?
**A.** Its outcome is “inactive”.

**Q.** For `CCCCC(CC)CO[N+](=O)[O-]` (stereo not given), which outcome is on record?
**A.** The outcome was “inactive”.

**Q.** With `CC(Br)C(=O)O` (stereo not given) as the compound, how does the outcome read?
**A.** The outcome was “inactive”.
